# Test results taken from PubChem BioAssay (EPA / NIEHS).
# Records with an inconclusive call do not appear. Activity calls are given as the source filed them. The calls were made as follows, unless noted: active = hit-call score of the fitted dose curve at least 0.9, where 1 is the maximum; inactive = score below 0.9.
# How the values were obtained:
# [1] = target: Paired box protein Pax-6 (Homo sapiens) (UniProt P26367); experiment: ATG_Pax6_CIS: Attagene CIS-FACTORIAL HepG2 Assay for human Paired Box 6 (PAX6) (AID 2282956); conditions: HepG2 CIS-FACTORIAL PAX6 reporter transcription, RNA readout; actives raise or lower the signal
# Method in brief: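 HepG2 cells transiently transfected with cis-promoter-driven multiplexed reporter units sensing endogenous transcription factor activity; 24 h chemical exposure. Reporter mRNA quantified by RT-PCR, 6-FAM labelling, HpaI digestion and capillary electrophoresis; bidirectional fit versus DMSO baseline.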
# [2] = ATG_PXRE_CIS: Attagene CIS-FACTORIAL HepG2 Assay for human Pregnane X Receptor Element (PXRE) (AID 2282957); conditions: HepG2 Attagene CIS-FACTORIAL PXRE reporter, mRNA; actives raise or lower the signal
# Method in brief: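 Cis-element reporter mRNA in human hepatoma HepG2 cells is measured 24 h post-dosing by RT-PCR, primer-extension labeling and capillary electrophoresis; gain or loss of signal is fitted relative to DMSO.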
# [3] = ATG_PPRE_CIS: Attagene CIS-FACTORIAL HepG2 Assay for human Peroxisome Proliferator-activated Response Element (PPRE) (AID 2282958); conditions: HepG2 PPRE cis-element reporter, Attagene transcription factor profiling; actives raise or lower the signal
# Method in brief: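 Measured endpoint: PPRE-controlled reporter mRNA, detected by RT-PCR and capillary electrophoresis fluorescence, from transiently transfected HepG2 cells 24 h after dosing. Curves fitted in both directions using DMSO baseline.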
# [4] = ATG_RORE_CIS: Attagene CIS-FACTORIAL HepG2 Assay for human RAR-related Orphan Receptor Element (RORE) (AID 2282959); conditions: HepG2 Attagene cis-factorial RORE reporter, mRNA; actives raise or lower the signal
# Method in brief: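 Transiently transfected HepG2 reporter cells were treated 24 h. Reporter transcripts were detected by RT-PCR and capillary electrophoresis, with bidirectional fitting against DMSO.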
# [5] = ATG_Sox_CIS: Attagene CIS-FACTORIAL HepG2 Assay for human SRY-box transcription factor (SOX) (AID 2282960); conditions: HepG2 Attagene cis-factorial SOX reporter, mRNA; actives raise or lower the signal
# Method in brief: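 Gain- or loss-of-signal endpoint, fitted bidirectionally with DMSO as negative control. Based on reporter mRNA from transfected HepG2 cells harvested 24 h post-treatment and quantified via RT-PCR and capillary electrophoresis.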
# [6] = ATG_SREBP_CIS: Attagene CIS-FACTORIAL HepG2 Assay for human Sterol Regulatory Element Binding (SREBP) (AID 2282962); conditions: HepG2 Attagene cis-factorial SREBP reporter, mRNA; actives raise or lower the signal
# Method in brief: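 HepG2 cells transiently transfected with multiplexed cis-promoter reporter units sensing endogenous transcription factors; reporter mRNA measured 24 h after dosing by RT-PCR, 6-FAM labeling, HpaI digestion and capillary electrophoresis. Bidirectional fit versus DMSO.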
# [7] = target: Signal transducer and activator of transcription 3 (Homo sapiens) (UniProt P40763); experiment: ATG_STAT3_CIS: Attagene CIS-FACTORIAL HepG2 Assay for human Signal Transducer and Activator of Transcription 3 (STAT3) (AID 2282963); conditions: HepG2, Attagene cis-factorial STAT3 reporter transcription; actives raise or lower the signal
# Method in brief: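 Transcript-level reporter assay. HepG2 transient MRTU transfection, 24 h exposure, fluorescence detection after RT-PCR and CE; DMSO baseline.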
# [8] = ATG_TA_CIS: Attagene CIS-FACTORIAL HepG2 Assay for human TA Basal Promoter (AID 2282964); conditions: HepG2 Attagene CIS-factorial TA basal promoter reporter; actives raise or lower the signal
# Method in brief: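 HepG2 cells transiently transfected with multiple reporter units under cis promoter elements, reporting endogenous transcription factor activity; this endpoint tracks the TA basal promoter as background control. Reporter mRNA after 24 h dosing measured by RT-PCR/capillary electrophoresis; bidirectional fits versus DMSO.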
# [9] = ATG_TCF_b_cat_CIS: Attagene CIS-FACTORIAL HepG2 Assay for human T-Cell-Factor with beta-catenin (TCF/b-cat) (AID 2282965); conditions: HepG2 TCF/beta-catenin cis-reporter transcription, actives raise or lower the signal
# Method in brief: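 In this cis-format system, transfected HepG2 cells report endogenous transcription factor activity. Readout after 24 h exposure is reporter transcript abundance from RT-PCR and capillary electrophoresis, analysed for gain or loss of signal versus DMSO.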
# [10] = ATG_TGFb_CIS: Attagene CIS-FACTORIAL HepG2 Assay for human Transforming Growth Factor (TGF) (AID 2282967); conditions: HepG2 Attagene CIS TGFb reporter, mRNA transcription; actives raise or lower the signal
# Method in brief: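 HepG2 cells transiently transfected with cis-promoter-driven multiple reporter units measure endogenous TF activity; reporter mRNA quantified at 24 h by RT-PCR, FAM labeling, HpaI digestion and capillary electrophoresis. Bidirectional fit vs DMSO.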
# [11] = ATG_VDRE_CIS: Attagene CIS-FACTORIAL HepG2 Assay for human Vitamin D Receptor Element (VDRE) (AID 2282968); conditions: HepG2 VDRE cis-reporter transcription, actives raise or lower the signal
# Method in brief: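 RT-PCR/CE readout of reporter mRNA; HepG2, transient transfection, 24 h dosing; DMSO baseline; bidirectional analysis.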
# [12] = target: Nuclear receptor subfamily 1 group I member 3 (Homo sapiens) (UniProt Q14994); experiment: ATG_CAR_TRANS: Attagene TRANS-FACTORIAL HepG2 Assay for human Constitutive Androstane Receptor (CAR) (AID 2282969; active = hit-call score of the fitted dose curve at least 0.9, where 1 is the maximum;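 also: activators raise reporter mRNA above DMSO so AC50 marks induction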); conditions: HepG2 Attagene TRANS-FACTORIAL CAR reporter
# Method in brief: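 HepG2 cells transiently transfected with multiplexed GAL4-UAS reporter units expressing chimeric NR-Gal4 proteins; compound exposure 24 h. Reporter mRNA measured by RT-PCR, 6-FAM labelling, HpaI digestion and capillary electrophoresis; gain-of-signal fitted against DMSO baseline.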
# [13] = target: X-box-binding protein 1 (Homo sapiens) (UniProt P17861); experiment: ATG_Xbp1_CIS: Attagene CIS-FACTORIAL HepG2 Assay for human X-box Binding Protein 1 (XBP1) (AID 2282972); conditions: HepG2 XBP1 cis-element reporter, Attagene multiplex; actives raise or lower the signal
# Method in brief: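 HepG2 cells transiently transfected with multiple cis-element reporter units report endogenous TF activity; 24 h exposure, then reporter mRNA measured by RT-PCR, 6-FAM labelling, HpaI digestion and capillary electrophoresis. Bidirectional fitting versus DMSO.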
# [14] = ATG_M_19_TRANS: Attagene TRANS-FACTORIAL HepG2 Assay for M19 Transcription Factor (Internal Marker) (AID 2282974; active = hit-call score of the fitted dose curve at least 0.9, where 1 is the maximum); conditions: HepG2 Attagene TRANS-FACTORIAL M19 internal marker reporter
# Method in brief: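 Using RT-PCR and capillary electrophoresis, reporter mRNA from transiently transfected human HepG2 cells was quantified following 24 h exposure; activity was fitted in the positive direction against DMSO.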
# [15] = target: Glucocorticoid receptor (Homo sapiens) (UniProt P04150); experiment: ATG_GR_TRANS: Attagene TRANS-FACTORIAL HepG2 Assay for human Glucocorticoid Receptor (GR) (AID 2282978; active = hit-call score of the fitted dose curve at least 0.9, where 1 is the maximum;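 also: activators score as hits since higher reporter transcript over DMSO is fitted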); conditions: HepG2 Attagene TRANS GR reporter, mRNA transcription
# Method in brief: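 Exogenous NR-GAL4 fusion activity was assessed through induced GAL4-UAS reporter transcripts in transfected human HepG2 cells, quantified after 24 h by RT-PCR and fluorescent capillary electrophoresis with DMSO as baseline.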
# [16] = target: Transcription factor Sp1 (Homo sapiens) (UniProt P08047); experiment: ATG_Sp1_CIS: Attagene CIS-FACTORIAL HepG2 Assay for human Specificity Protein 1 (Sp1) (AID 2282961); conditions: HepG2 Sp1 cis-reporter transcription, actives raise or lower the signal
# Method in brief: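 Endpoint reflects endogenous Sp1 transcriptional activity, not an exogenous fusion protein: HepG2 cells with transfected cis-regulated reporters, 24 h dosing, RT-PCR/capillary electrophoresis mRNA read-out, DMSO-normalised bidirectional fit.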
# [17] = ATG_TAL_CIS: Attagene CIS-FACTORIAL HepG2 Assay for human TAL Basal Promoter (AID 2282966); conditions: HepG2 Attagene cis-factorial TAL promoter reporter; actives raise or lower the signal;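 also: background control endpoint measuring basal TAL promoter reporter mRNA not a specific factor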
# Method in brief: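 In this cell-based multiplex, HepG2 liver cells bearing cis-promoter reporter constructs are dosed for 24 hours. Total RNA is reverse-transcribed and amplified, labelled fragments are sized by capillary electrophoresis, and signal changes are fitted bidirectionally versus DMSO.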
# [18] = target: Steroid hormone receptor ERR1 (Homo sapiens) (UniProt P11474); experiment: ATG_ERRa_TRANS: Attagene TRANS-FACTORIAL HepG2 Assay for human Estrogen-Related Receptor alpha (ERRa) (AID 2282971; active = hit-call score of the fitted dose curve at least 0.9, where 1 is the maximum); conditions: HepG2 Attagene TRANS reporter, ERRa transactivation
# Method in brief: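 Transfected HepG2, 24 h dosing, ERRa-Gal4 chimera driving GAL4-UAS reporter. Readout: reporter mRNA via RT-PCR plus capillary electrophoresis (fluorescence). Positive direction vs DMSO control.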
# [19] = ATG_GAL4_TRANS: Attagene TRANS-FACTORIAL HepG2 Assay for GAL4 (Internal Marker) (AID 2282976; active = hit-call score of the fitted dose curve at least 0.9, where 1 is the maximum); conditions: HepG2 Attagene TRANS GAL4 internal marker reporter
# Method in brief: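 RT-PCR/capillary electrophoresis readout of reporter mRNA. HepG2, transient MRTU transfection (GAL4-UAS reporters), 24 h compound exposure. Background-control endpoint, positive direction vs DMSO baseline.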
# [20] = target: Estrogen-related receptor gamma (Homo sapiens) (UniProt P62508); experiment: ATG_ERRg_TRANS: Attagene TRANS-FACTORIAL HepG2 Assay for human Estrogen-Related Receptor gamma (ERRg) (AID 2282977; active = hit-call score of the fitted dose curve at least 0.9, where 1 is the maximum;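 also: hits increase reporter signal over DMSO so potencies reflect activators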); conditions: HepG2 Attagene TRANS reporter, ERRg transactivation
# Method in brief: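 Transfect HepG2 with multiple GAL4-UAS reporter transcription units; dose chemicals 24 h; isolate RNA, reverse-transcribe with oligo(dT), PCR-amplify, label with 6-FAM, digest with HpaI; size fragments by capillary electrophoresis. DMSO serves as negative control.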
# Chain of Glucocorticoid receptor (Homo sapiens) (P04150 whole entry, looked up, the tested form may be a part): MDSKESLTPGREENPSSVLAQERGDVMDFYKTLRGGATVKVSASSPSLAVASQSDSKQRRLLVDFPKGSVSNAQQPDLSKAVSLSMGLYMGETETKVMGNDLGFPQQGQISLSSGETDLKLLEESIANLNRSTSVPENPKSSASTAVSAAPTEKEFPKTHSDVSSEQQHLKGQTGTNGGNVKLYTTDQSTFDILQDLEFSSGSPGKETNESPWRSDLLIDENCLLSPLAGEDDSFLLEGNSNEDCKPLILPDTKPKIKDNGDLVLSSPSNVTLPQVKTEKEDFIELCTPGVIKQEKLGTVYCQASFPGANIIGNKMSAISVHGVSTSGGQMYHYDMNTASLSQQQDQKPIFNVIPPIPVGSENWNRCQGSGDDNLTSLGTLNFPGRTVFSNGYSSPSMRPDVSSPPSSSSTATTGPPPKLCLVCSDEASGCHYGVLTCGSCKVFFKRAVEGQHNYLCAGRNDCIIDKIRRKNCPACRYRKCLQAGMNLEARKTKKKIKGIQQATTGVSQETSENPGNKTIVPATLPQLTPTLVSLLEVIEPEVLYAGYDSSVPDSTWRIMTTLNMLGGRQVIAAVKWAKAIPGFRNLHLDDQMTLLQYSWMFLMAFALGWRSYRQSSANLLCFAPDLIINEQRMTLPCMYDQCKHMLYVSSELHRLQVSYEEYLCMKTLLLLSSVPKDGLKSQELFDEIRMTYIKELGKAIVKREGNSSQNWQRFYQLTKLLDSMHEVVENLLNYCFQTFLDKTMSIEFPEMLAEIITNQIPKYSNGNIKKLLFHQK
# Chain of Steroid hormone receptor ERR1 (Homo sapiens) (P11474 whole entry, looked up, the tested form may be a part): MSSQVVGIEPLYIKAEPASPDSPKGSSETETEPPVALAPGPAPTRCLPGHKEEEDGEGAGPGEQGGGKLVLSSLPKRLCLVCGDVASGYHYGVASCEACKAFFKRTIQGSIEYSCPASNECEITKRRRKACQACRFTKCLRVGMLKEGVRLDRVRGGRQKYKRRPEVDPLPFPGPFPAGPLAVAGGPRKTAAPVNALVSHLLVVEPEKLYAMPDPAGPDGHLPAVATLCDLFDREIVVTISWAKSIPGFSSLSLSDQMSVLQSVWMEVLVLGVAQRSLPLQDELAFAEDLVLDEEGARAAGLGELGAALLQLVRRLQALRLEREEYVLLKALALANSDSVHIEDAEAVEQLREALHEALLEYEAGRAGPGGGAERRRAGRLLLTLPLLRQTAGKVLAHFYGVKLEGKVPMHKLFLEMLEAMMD
# Chain of Paired box protein Pax-6 (Homo sapiens) (P26367 whole entry, looked up): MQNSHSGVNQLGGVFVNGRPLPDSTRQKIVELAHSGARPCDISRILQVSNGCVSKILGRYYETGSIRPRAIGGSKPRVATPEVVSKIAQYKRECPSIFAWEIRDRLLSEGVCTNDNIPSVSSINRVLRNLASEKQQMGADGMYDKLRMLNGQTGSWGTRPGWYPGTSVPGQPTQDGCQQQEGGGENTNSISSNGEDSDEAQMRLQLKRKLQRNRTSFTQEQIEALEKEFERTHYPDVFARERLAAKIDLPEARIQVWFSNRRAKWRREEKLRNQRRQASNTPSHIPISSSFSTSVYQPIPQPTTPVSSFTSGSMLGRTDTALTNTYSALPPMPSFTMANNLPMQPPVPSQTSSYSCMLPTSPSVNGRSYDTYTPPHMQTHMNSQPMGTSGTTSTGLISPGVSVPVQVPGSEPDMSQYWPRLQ
# Chain of Estrogen-related receptor gamma (Homo sapiens) (P62508 whole entry, looked up, the tested form may be a part): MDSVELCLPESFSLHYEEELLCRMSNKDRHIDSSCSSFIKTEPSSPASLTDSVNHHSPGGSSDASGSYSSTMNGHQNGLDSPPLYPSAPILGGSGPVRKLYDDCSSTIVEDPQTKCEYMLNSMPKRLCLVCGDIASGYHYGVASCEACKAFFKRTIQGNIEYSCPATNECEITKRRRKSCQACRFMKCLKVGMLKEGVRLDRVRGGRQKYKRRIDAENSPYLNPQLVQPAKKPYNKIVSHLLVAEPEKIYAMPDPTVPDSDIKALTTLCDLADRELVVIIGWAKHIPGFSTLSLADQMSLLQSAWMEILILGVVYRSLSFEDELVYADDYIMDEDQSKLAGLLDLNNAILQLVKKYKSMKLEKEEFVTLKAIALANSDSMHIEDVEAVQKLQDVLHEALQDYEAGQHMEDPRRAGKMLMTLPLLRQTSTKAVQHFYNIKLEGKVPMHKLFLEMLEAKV
# Chain of Transcription factor Sp1 (Homo sapiens) (P08047 whole entry, looked up, the tested form may be a part): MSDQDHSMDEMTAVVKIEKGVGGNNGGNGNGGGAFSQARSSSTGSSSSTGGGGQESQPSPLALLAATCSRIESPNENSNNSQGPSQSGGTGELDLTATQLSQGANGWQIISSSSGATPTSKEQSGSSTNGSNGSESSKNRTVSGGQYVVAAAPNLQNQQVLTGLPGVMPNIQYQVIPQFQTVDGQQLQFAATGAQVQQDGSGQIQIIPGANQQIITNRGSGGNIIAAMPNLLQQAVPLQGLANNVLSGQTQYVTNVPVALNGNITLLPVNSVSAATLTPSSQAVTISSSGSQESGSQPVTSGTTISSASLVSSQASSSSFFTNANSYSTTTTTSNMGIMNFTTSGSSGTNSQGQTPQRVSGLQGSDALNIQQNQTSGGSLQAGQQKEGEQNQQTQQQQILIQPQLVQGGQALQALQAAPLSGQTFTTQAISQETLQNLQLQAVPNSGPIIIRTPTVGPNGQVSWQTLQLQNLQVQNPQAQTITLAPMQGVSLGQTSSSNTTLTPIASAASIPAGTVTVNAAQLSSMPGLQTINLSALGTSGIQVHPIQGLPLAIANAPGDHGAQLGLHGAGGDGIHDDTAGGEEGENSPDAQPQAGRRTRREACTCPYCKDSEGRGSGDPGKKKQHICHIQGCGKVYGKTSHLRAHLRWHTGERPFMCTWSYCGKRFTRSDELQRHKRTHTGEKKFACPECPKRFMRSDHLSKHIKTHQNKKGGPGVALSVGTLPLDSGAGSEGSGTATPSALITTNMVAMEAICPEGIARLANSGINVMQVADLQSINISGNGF
# Chain of Signal transducer and activator of transcription 3 (Homo sapiens) (P40763 whole entry, looked up): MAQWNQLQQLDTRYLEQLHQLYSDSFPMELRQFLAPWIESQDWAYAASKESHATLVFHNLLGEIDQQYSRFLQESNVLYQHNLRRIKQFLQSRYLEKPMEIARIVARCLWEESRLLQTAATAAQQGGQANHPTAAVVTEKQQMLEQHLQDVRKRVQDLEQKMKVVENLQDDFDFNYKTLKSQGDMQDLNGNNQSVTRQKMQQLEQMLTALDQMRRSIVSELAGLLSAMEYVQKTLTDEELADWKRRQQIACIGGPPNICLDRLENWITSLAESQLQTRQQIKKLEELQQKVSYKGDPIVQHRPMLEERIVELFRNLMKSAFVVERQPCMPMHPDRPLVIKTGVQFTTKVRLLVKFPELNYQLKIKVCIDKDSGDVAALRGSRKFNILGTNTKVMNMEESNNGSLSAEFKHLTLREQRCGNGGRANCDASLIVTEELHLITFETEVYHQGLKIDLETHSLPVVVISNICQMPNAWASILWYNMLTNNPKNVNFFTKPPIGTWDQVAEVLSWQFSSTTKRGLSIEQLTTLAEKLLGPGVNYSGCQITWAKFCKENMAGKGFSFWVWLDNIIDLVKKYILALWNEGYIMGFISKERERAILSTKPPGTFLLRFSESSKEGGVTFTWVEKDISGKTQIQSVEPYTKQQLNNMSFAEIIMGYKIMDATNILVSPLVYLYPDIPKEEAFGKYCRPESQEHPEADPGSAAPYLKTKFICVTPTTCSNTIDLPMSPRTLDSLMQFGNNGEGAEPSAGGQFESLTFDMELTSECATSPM
# Chain of X-box-binding protein 1 (Homo sapiens) (P17861 whole entry, looked up): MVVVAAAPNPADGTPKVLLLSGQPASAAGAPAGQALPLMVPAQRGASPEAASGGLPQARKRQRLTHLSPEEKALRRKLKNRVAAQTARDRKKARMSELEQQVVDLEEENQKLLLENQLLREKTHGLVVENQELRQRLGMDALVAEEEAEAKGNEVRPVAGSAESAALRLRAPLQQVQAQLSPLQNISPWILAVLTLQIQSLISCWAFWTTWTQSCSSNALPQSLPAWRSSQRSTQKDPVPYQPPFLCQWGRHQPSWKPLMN
# Chain of Nuclear receptor subfamily 1 group I member 3 (Homo sapiens) (Q14994 whole entry, looked up, the tested form may be a part): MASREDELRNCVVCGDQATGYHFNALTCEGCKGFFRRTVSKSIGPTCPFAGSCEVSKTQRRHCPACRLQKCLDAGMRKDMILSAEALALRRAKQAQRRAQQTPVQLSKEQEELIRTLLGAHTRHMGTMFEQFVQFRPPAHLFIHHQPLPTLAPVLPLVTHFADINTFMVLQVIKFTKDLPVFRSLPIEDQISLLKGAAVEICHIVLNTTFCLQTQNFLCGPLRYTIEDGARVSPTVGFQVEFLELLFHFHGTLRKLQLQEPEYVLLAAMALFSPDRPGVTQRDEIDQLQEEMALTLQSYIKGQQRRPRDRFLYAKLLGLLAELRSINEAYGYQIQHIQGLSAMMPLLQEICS
compound,measurement,setting,value
C=CCOC(=O)CCCCCC,outcome,[1],inactive
same,outcome,[2],inactive
same,outcome,[3],inactive
same,outcome,[4],inactive
same,outcome,[5],inactive
same,outcome,[6],inactive
same,outcome,[7],inactive
same,outcome,[8],inactive
same,outcome,[9],inactive
same,AC50,[10],0.0799 µM (active)
same,outcome,[11],inactive
same,outcome,[12],inactive
same,outcome,[13],inactive
same,outcome,[14],inactive
same,outcome,[15],inactive
COCCc1ccc(OCC(O)CNC(C)C)cc1 (stereo unspecified),outcome,[1],inactive
same,AC50,[2],55 µM (active)
same,outcome,[3],inactive
same,outcome,[5],inactive
same,outcome,[16],inactive
same,outcome,[6],inactive
same,outcome,[7],inactive
same,outcome,[9],inactive
same,outcome,[17],inactive
same,outcome,[10],inactive
same,outcome,[11],inactive
same,outcome,[18],inactive
same,outcome,[14],inactive
same,outcome,[15],inactive
CCC(C)S (stereo unspecified),outcome,[1],inactive
same,outcome,[2],inactive
same,outcome,[3],inactive
same,outcome,[4],inactive
same,outcome,[5],inactive
same,outcome,[6],inactive
same,outcome,[7],inactive
same,outcome,[8],inactive
same,outcome,[9],inactive
same,outcome,[10],inactive
same,outcome,[11],inactive
same,outcome,[12],inactive
same,outcome,[13],inactive
same,outcome,[14],inactive
same,outcome,[15],inactive
CN1CCOCC1,outcome,[1],inactive
same,outcome,[2],inactive
same,outcome,[3],inactive
same,outcome,[5],inactive
same,outcome,[16],inactive
same,outcome,[6],inactive
same,outcome,[7],inactive
same,outcome,[8],inactive
same,outcome,[9],inactive
same,outcome,[17],inactive
same,outcome,[10],inactive
same,outcome,[11],inactive
same,outcome,[18],inactive
same,outcome,[14],inactive
same,outcome,[19],inactive
same,outcome,[20],inactive
same,outcome,[15],inactive
O=C1OC(=O)c2c(Cl)c(Cl)c(Cl)c(Cl)c21,outcome,[1],inactive
same,outcome,[2],inactive
same,AC50,[3],177 µM (active)
same,outcome,[4],inactive
same,outcome,[5],inactive
same,outcome,[6],inactive
same,outcome,[7],inactive
same,outcome,[8],inactive
same,outcome,[9],inactive
same,outcome,[17],inactive
same,outcome,[10],inactive
same,outcome,[18],inactive
same,outcome,[13],inactive
same,outcome,[14],inactive
same,outcome,[19],inactive
same,outcome,[20],inactive
CCOC(=O)[C@@H](C)Oc1ccc(Oc2nc3ccc(Cl)cc3o2)cc1,outcome,[1],inactive
same,outcome,[2],inactive
same,AC50,[3],100 µM (active)
same,outcome,[5],inactive
same,outcome,[16],inactive
same,outcome,[6],inactive
same,outcome,[7],inactive
same,outcome,[8],inactive
same,outcome,[9],inactive
same,outcome,[17],inactive
same,outcome,[10],inactive
same,outcome,[11],inactive
same,outcome,[13],inactive
same,outcome,[14],inactive
same,outcome,[20],inactive
same,outcome,[15],inactive
CC1(C)C2=CCCC(C)(C)[C@]23CC[C@H]1C3,outcome,[1],inactive
same,AC50,[2],1.49 µM (active)
same,outcome,[3],inactive
same,outcome,[5],inactive
same,outcome,[16],inactive
same,AC50,[6],53.2 µM (active)
same,outcome,[7],inactive
same,outcome,[8],inactive
same,outcome,[9],inactive
same,outcome,[17],inactive
same,AC50,[10],100 µM (active)
same,AC50,[11],2 µM (active)
same,outcome,[12],inactive
same,outcome,[13],inactive
same,outcome,[15],inactive
CCCCCc1ccco1,AC50,[1],111 µM (active)
same,AC50,[2],4.15 µM (active)
same,outcome,[3],inactive
same,outcome,[5],inactive
same,outcome,[7],inactive
same,outcome,[8],inactive
same,AC50,[9],70 µM (active)
same,outcome,[17],inactive
same,outcome,[10],inactive
same,outcome,[11],inactive
same,outcome,[12],inactive
same,outcome,[13],inactive
same,outcome,[14],inactive
